# Compounds with a hit are over-represented: about 19% of the library has one in this group of screens.
# TDP1 cell CPT = growth inhibition of DT40 Tdp1-/-;hTDP1 cells with camptothecin (screen for TDP1 inhibitors) | chicken DT40 Tdp1-/-;hTDP1 cells + 20 nM CPT, ATP luminescence, 48 h | Potency, µM (doses to about 46.2 µM), for the others: at the top dose activity change, negative = growth inhibition, hits mostly inhibitors | hit rate 12% among 420,000; further: potency means the concentration at half of the fitted maximal effect; nearly all actives have a fitted effect of over 55% in size
#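 Cell growth measured by CellTiter-Glo luminescence after a minimum 48 h, 37 C compound exposure with 20 nM CPT in Tdp1-knockout DT40 cells stably expressing hTDP1, seeded 400/well; qHTS titration format.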
# HT1080NT lethal = kills 2HG-producing HT-1080-NT fibrosarcoma cells | Potency, µM (doses to about 46.1 µM), inactives show at the top dose activity, negative = less viability, usual class: cytotoxic | HT-1080-NT fibrosarcoma viability, CellTiter-Glo ATP luminescence, 48 h | hit rate 1.6% among 360,000;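 further: NT is the 2HG producing partner of a matched IDH1 knockdown line; potency means the concentration at half of the fitted maximal effect; 0% = DMSO-treated cells and -100% = media-only wells without cells; nearly all actives have a fitted effect of over 55% in size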
#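 HT-1080-NT; 750 cells/well; 5% FBS RPMI; 48 h compound, 37 degrees C; CellTiter-Glo luminescence; curve fitting and curve-class assignment.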
# ELG1 repair inh = inhibitors of ELG1-dependent DNA repair in HEK293T cells. HEK293T ELG1-luciferase reporter, luminescence, 16 h; DNA damage induced by 5-fluorouridine. Potency, µM (series often up to 46.1 µM), for the others: top-dose activity change, negative = inhibition, hits mostly inhibitors. hit rate 2.3% among 330,000; further: potency means the concentration at half of the fitted maximal effect; nearly all actives have a fitted effect of over 55% in size
#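 Cells (2,000 per well) received 5-fluorouridine plus test compound or DMSO and were incubated 16 hr at 37 °C, 5% CO2. Luciferase activity was read by luminescence 30 min after ONE-Glo addition; signal suppression marked inhibition of damage-induced ELG1 function.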
# HT1080 IDH1KD tx = kills HT-1080 cells with IDH1 knockdown | HT-1080 IDH1 knockdown viability, ATP luminescence, 48 h | Potency, µM (top dose mostly 46.1 µM), inactives show at the highest dose activity, negative = toxicity, most hits filed as cytotoxic | hit rate 2% among 360,000;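 further: potency means the concentration at half of the fitted maximal effect; 0% = DMSO wells and -100% = cell-free medium wells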
#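 CellTiter-Glo luminescence after 48 h compound exposure at 37 degrees C of IDH1-knockdown HT-1080 cells in 5% FBS RPMI. %Activity scaled between DMSO wells and cell-free media wells, with curves fitted and assigned curve classes.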
# IL-1B inflam inh = inflammasome signaling inhibition, IL-1 beta readout. THP-1 LPS/ATP IL-1B secretion, AlphaLISA, 16 h; active compounds read low. hit rate 4.7% among 360,000. activity change, % at 57.5 µM. AID 743279; in the data active means activity change below about -50%; inconclusive means mostly about -30% to -49%
#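 THP-1 cells pretreated 1 hr with compounds (up to 57.5 uM final), then stimulated with LPS (250 ng/mL final) plus ATP (1.25 mM final); secreted IL-1B measured by AlphaLISA after 16 hr, decreased signal indicating inhibition.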
# TDP1 cell noCPT = qHTS for Inhibitors of human tyrosyl-DNA phosphodiesterase 1 (TDP1): qHTS in cells in absence of CPT | hit rate 15% among 420,000 | AID 686978, 2013 | Potency, µM (series often up to 46.2 µM), inactives show top-dose activity change, negative = growth inhibition, actives largely listed as inhibitors | DT40 Tdp1-/- hTDP1 cells, no CPT, ATP luminescence, 48 h; further: potency means the concentration at half of the fitted maximal effect; nearly all actives have a fitted effect of over 55% in size
#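 Luminescent ATP content (CellTiter-Glo) served as the growth readout. Knockout chicken DT40 cells expressing human TDP1 were exposed to compounds without camptothecin for a minimum 48 hr at 37 °C.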
# The depositor's hits bear a star; ? = inconclusive; · = not tested or not shown; [ ] = another dose, or the depositor's remark. Unless noted, the call rests on the fitted dose curve; in most records, active means well fitted curve in the direction sought with a large enough effect; inconclusive means small, poorly fitted or top-dose-only effect, or another doubt; inactive means no such curve, though single readings can be large; an effect the other way counts as inactive or inconclusive. Unless noted, on the % scale 0 is the no-effect control and ±100 the full control effect.
SMILES,TDP1 cell CPT,HT1080NT lethal,ELG1 repair inh,HT1080 IDH1KD tx,IL-1B inflam inh,TDP1 cell noCPT
Cc1cccc(C2CC(c3ccccc3)=NN2c2ccc(S(N)(=O)=O)cc2)c1 (stereo not given),?,?,·,?,-22,?
Cc1ccccc1NC(=O)CSc1cn(CC(=O)N(C(C)C)C(C)C)c2ccccc12,?,·,·,·,·,15µM*
CC(=O)c1cc(-c2ccccc2)n(CC(=O)Nc2ccc(C)c(C)c2)c1C,?,?,-8%,-30%,-9,12µM*
NC(N)=Nc1nc(CSCC/C(N)=N\S(N)(=O)=O)cs1,3%,·,·,·,·,3%
Cc1ccc(-n2ncc3c(NCCCn4ccnc4)ncnc32)cc1,-3%,·,·,·,·,-23%
CCOC(=O)c1c(-c2ccccc2)csc1NC(=O)c1cc(-c2ccccc2OC)on1,?,12%,·,13%,15,?
Cc1cccc(NC(=S)NCCc2ccccc2)c1C,26µM*,-6%,3%,-9%,-21,?
Cc1ccc(S(=O)(=O)CC(=O)N2CCN(c3cccc(C(F)(F)F)c3)CC2)cc1,16µM*,-3%,-9%,5%,-1,21µM*
CN(C)CC(C)(O)c1ccc2c(c1)CN(Cc1cnn(-c3ccccc3)c1)CCO2 (stereo not given),11%[9.04 µM],·,·,·,·,-4%
CCCN1CCN(C(=O)c2oc3c(Cl)cccc3c2C)CC1,-9%,-15%,-18%,-1%,8,?
CNC(=S)NNC(=O)c1sc(-c2cc(C)on2)nc1C,3%,4%,17%,-21%,45,-5%
CC1CCCCN1C(=O)CSc1c2c(nc3cc(Cl)ccc13)CCCC2 (stereo not given),?,·,·,·,·,18µM*
CS(=O)(=O)N1CCC2(CCN(C(c3ccccc3)c3ccccc3)CC2)CC1,-7%,·,·,·,·,-14%
NC(=NC(=O)c1ccccc1)N1N=CCC1c1ccccc1 (stereo not given),-7%,14%,4%,-6%,12,-16%
Cn1c(SCc2cccc(F)c2)nc2c([nH]c3ccccc32)c1=O,7.3µM*,·,·,·,·,?
CC1CC(C)CN(C2CCCCC2NS(=O)(=O)c2ccc(Cl)cc2)C1 (stereo not given),?,-4%,-7%,-10%,45,23µM*
CCCCn1nnnc1C(c1cc2ccccc2o1)N(C)Cc1ccc(Cl)cc1 (stereo not given),?,-10%,·,-20%,-1,21µM*
Cc1cccc(C(=O)N[C@H](C(=O)Nc2ccc(C)c(S(=O)(=O)N(C)C)c2)C(C)C)c1,?,4%,?,1%,-10,15µM*
Cc1ccc(NC(=O)Nc2nnc(N(C)Cc3ccccc3)s2)cc1,-28%,·,·,·,·,-19%
COc1cccc(CN(C)c2nc(-c3cccs3)nc3ccccc23)c1,18µM*,-29%,?,?,-18,21µM*
Nc1nc(SCc2ccccc2)c2[nH]cnc2n1,1%,7%,?,-1%,-23,-7%
CCCN1CCN(CCCNC(=O)c2ccc(NC(=O)C3=C(C)OCCS3)cc2)CC1,-8%,2%,-5%,1%,-20,19%

# Screening data (PubChem BioAssay)
